# Laboratory results reported in the supplement of paper PMC6555819.
# Columns and labels:
# Experiment in all cases: PBM binding z-score (relative to random genomic background probes); higher = stronger binding; sequences stand for … in GC…GCGATTGACAGCGTAGAATGAAGG
# [1] = test system: FXR:RXRa (NR concentration 270 nM, RXRa partner concentration 90 nM)
# Procedure, shortened: (§1)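 For binding z-scores, the reference was random background probes on custom Agilent 4×180K protein-binding microarrays. These arrays were incubated 1 h with ligand-free nuclear receptor dimers in PBS pH 7.4, 2% milk, 0.02% Triton X-100, 1 mM DTT, 0.2 mg/mL BSA and 0.4 mg/ml salmon testes DNA. Fluorescence was scanned after antibody detection of each partner (one per run) and regression-normalized.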
# [2] = test system: LXRa:RXRa (NR concentration 270 nM, RXRa partner concentration 90 nM)
# Procedure, shortened: as §1
# [3] = test system: LXRa homodimer (NR concentration 270 nM)
# Procedure, shortened: as §1
# [4] = test system: LXRb:RXRa (NR concentration 270 nM, RXRa partner concentration 90 nM)
# Procedure, shortened: as §1
# [5] = test system: LXRb homodimer (NR concentration 270 nM)
# Procedure, shortened: as §1
# [6] = test system: PPARa:RXRa (NR concentration 270 nM, RXRa partner concentration 90 nM)
# Procedure, shortened: as §1
# [7] = test system: PPARg:RXRa (NR concentration 180 nM, RXRa partner concentration 90 nM)
# Procedure, shortened: as §1
# [8] = test system: PPARg:RXRa 270nM:90nM, anti-RXR (NR concentration 270 nM, RXRa partner concentration 90 nM)
# Procedure, shortened: as §1
# [9] = test system: PPARg:RXRa 30nM:10nM, anti-RXR (NR concentration 30 nM, RXRa partner concentration 10 nM)
# Procedure, shortened: as §1
# [10] = test system: PPARg:RXRa 90nM:30nM, anti-RXR (NR concentration 90 nM, RXRa partner concentration 30 nM)
# Procedure, shortened: as §1
Sequence,PBM binding z-score [1],PBM binding z-score [2],PBM binding z-score [3],PBM binding z-score [4],PBM binding z-score [5],PBM binding z-score [6],PBM binding z-score [7],PBM binding z-score [8],PBM binding z-score [9],PBM binding z-score [10]
TATACAGGGTCAAAGGCCAGGGTACGAATGTCGA,6.87,6.23,2.51,4.8,2.5,6.27,8.53,7.29,5.77,6.97
ACTAGCAGGCCAAGTTTGGGTCACGCAAACAAAG,1.01,0.518,-0.2,1.33,-0.873,2.27,0.556,1.04,-0.0172,0.546
TAGCCTAGGTCATGCGGTCCAGTATAGTGTCGGC,4.09,2.83,0.301,1.8,-0.379,3.51,2.34,2.32,0.235,1.3
CAAACTAGGTCACCGGAAGGTCAAGGTCCGCATG,5.96,5.56,3.66,4.58,0.998,5.83,9.82,7.78,5.66,8.09
TATGCTAGGTCAACGATGGTCAGCTAATCTGCTA,3.36,4.53,2.1,2.25,0.889,3.37,2.89,2.78,0.716,1.87
TCTCGGAGGACACGAAAGGTCAGAGCCCGACATC,2.84,3.75,3.31,3,-0.257,3.36,1.57,2.78,2.36,2.59
ATACCAAGGTGATCGTGAGGTCGTTGGTACTAAC,1.53,1.48,0.698,0.769,0.221,1.51,0.281,0.597,-0.201,0.338
CCTACTGGGCTATTCAGAGGTCATTGATCATATG,2.44,4.58,7.28,3.7,0.414,3.44,1.17,2.73,0.812,1.97
CCTATTAGTTGACAATAAGGGCAACCGAAGCTCG,0.365,0.482,0.182,0.544,0.647,0.418,0.511,0.218,0.0655,0.0255
CCAGACCGGTGAGAAGGTAACTCAGCCTCGATTA,-0.29,0.0278,0.205,-0.175,-0.35,-0.101,-0.0328,-0.307,-0.601,-0.547
ACTATTAGTTGAGACGAGGGGAACCGATAGGTTG,0.227,-0.0882,-0.278,-0.282,0.604,-0.0604,0.569,-0.00558,0.211,0.143
ATATGTACGTTAAGGGTCATTCAGGTTGGTTCGC,4.5,4.13,2.57,4.2,1.31,4.74,4.87,6.38,4.9,6.21
ATCTCTAGGTAAGACTCATTTCAGTGAAGAACGC,0.503,0.373,0.526,0.488,0.888,-0.0236,0.0953,0.265,0.363,0.295
TGAATGAGGTTATAAGATCTGGGAACGTTGCAAA,1.32,1.03,-0.215,1.06,-0.0795,2.54,1.01,1.83,0.892,1.58
CCGACTGAGGCATAAGGTTACCATAAGCCAGCCC,0.414,2.01,-0.182,1.05,-1.08,1.18,0.973,1.31,-0.0351,0.852
GCTAGCAGGCAATTTGGGTCACTCAATGACGGGC,0.195,0.398,-0.578,0.171,-0.943,2.23,0.983,0.964,-0.305,0.409
TCATATAGGTAAATGCTAGGTGAACGTCCGATCT,0.421,0.682,0.358,0.608,-0.229,1.36,1.09,2.06,3.51,2.65
ATATGTAGGTTATCGGCTCATTCAGTTTGCGCAT,0.488,0.867,0.283,0.755,1.03,2.6,4.14,3.87,1.47,3.4
TCTGCTAGGTCAGTTCGTCAGCTAACGAGCTGCC,0.654,0.387,-0.691,0.0408,0.21,0.896,0.0243,1.38,1.37,1.51
CCTTACGGATCACTGACAGGTTATAGCATTTGGA,0.345,0.818,0.768,0.559,0.661,0.447,0.638,0.275,0.461,0.192
ACAGACAGTTGATGAAGGTAACTCAGGCTATCAT,0.165,-0.156,-0.193,-0.191,0.0371,-0.00843,0.507,-0.149,-0.0201,-0.134
CCTGCTAGGTTATGGTCAGCTAATCTACAGTATG,-0.0301,-0.0994,-0.554,-0.211,-0.277,-0.0739,-0.279,-0.092,-0.295,-0.423
GATACAGGTTCAAGGCCAGAGTACGCGTATTGAT,1.85,1.7,0.305,1.41,-0.271,2.72,1.43,1.64,0.208,1.19
